Inhibition data for six compounds are collected here from ChEMBL document CHEMBL1961873, “Compounds: GSK PKIS; Assays: Nanosyn kinase panel” (2012).

Assay [1] deals with Tyrosine-protein kinase Fyn (Homo sapiens) (UniProt P06241). The settings on record: at 1 µM.
Assay [2] has as its target Tyrosine-protein kinase HCK (Homo sapiens) (UniProt P08631). Particulars: at 0.1 µM.
For assay [3] the target is unchanged. Particulars: at 1 µM.
Assay [4] addresses Insulin-like growth factor 1 receptor (Homo sapiens) (UniProt P08069). The settings on record: at 0.1 µM.
Assay [5] has the same target. The settings on record: at 1 µM.
Assay [6] has as its target Insulin receptor (Homo sapiens) (UniProt P06213). The settings on record: at 0.1 µM.
For assay [7] the target is unchanged. The settings on record: at 1 µM.
Assay [8] has as its target Insulin receptor-related protein (Homo sapiens) (UniProt P14616). The settings on record: at 0.1 µM.
Assay [9] has the same target. Particulars: at 1 µM.
Assay [10] deals with T1, Tyrosine-protein kinase ITK/TSK (Homo sapiens) (UniProt Q08881).
T1 sequence (whole entry): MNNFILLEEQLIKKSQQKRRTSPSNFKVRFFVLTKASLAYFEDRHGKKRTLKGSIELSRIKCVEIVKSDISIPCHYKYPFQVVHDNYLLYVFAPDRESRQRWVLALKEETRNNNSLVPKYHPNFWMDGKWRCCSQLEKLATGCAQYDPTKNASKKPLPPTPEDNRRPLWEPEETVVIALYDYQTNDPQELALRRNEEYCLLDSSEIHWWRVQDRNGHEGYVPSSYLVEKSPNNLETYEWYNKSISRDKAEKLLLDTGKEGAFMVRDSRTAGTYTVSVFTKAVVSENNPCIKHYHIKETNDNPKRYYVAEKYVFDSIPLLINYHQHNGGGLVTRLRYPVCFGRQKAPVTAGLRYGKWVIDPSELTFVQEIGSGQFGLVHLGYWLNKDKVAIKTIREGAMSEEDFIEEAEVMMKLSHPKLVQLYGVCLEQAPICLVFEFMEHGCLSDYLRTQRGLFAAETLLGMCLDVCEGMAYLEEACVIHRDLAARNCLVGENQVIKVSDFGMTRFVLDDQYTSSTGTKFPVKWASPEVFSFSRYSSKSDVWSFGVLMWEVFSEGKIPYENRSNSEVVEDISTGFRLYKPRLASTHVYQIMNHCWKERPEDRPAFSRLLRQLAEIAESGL
Particulars: at 0.1 µM.

Assay [11] has as its target T1, Tyrosine-protein kinase ITK/TSK (Homo sapiens). The settings on record: at 1 µM.
Assay [12] has as its target Tyrosine-protein kinase JAK1 (Homo sapiens) (UniProt P23458). Particulars: at 0.1 µM.
The target is the same in assay [13]. The settings on record: at 1 µM.
In assay [14] the target is Tyrosine-protein kinase JAK2 (Homo sapiens) (UniProt O60674). Particulars: at 0.1 µM.
For assay [15] the target is unchanged. The settings on record: at 1 µM.
Assay [16] deals with T2, Tyrosine-protein kinase JAK3 (Homo sapiens) (UniProt P52333).
T2 sequence (whole entry): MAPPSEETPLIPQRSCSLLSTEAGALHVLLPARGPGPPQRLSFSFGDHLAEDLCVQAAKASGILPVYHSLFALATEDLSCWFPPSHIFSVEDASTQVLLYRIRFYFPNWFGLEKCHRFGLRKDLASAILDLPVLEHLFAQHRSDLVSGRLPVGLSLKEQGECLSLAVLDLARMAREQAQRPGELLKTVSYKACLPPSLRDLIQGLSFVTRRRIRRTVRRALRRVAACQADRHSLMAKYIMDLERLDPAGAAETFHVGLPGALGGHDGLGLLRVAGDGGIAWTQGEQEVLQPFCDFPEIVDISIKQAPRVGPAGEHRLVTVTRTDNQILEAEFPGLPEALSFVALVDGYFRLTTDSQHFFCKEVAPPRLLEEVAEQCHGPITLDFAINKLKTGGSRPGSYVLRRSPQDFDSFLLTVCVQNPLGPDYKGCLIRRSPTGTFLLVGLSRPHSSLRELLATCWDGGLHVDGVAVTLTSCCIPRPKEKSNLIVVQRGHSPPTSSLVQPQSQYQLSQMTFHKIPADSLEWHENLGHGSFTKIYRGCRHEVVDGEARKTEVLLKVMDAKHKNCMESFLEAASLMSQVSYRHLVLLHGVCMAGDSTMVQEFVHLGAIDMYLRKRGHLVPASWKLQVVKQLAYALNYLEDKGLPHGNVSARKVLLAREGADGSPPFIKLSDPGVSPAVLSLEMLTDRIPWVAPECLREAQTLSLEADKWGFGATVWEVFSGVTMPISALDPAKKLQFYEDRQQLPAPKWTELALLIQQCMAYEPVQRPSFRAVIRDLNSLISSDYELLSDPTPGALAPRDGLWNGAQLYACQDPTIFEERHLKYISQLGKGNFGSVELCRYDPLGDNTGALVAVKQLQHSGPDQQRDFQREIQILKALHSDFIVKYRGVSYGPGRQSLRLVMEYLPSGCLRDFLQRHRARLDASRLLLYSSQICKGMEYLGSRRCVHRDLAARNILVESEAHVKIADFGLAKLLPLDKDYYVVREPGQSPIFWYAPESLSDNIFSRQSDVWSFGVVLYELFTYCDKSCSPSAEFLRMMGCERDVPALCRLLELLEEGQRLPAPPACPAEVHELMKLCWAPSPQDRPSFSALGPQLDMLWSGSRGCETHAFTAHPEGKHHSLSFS
Particulars: at 0.1 µM.

Assay [17] concerns the target T2, Tyrosine-protein kinase JAK3 (Homo sapiens). The settings on record: at 1 µM.
The target of assay [18] is Vascular endothelial growth factor receptor 2 (Homo sapiens) (UniProt P35968). The settings on record: at 0.1 µM.
Vascular endothelial growth factor receptor 2 (Homo sapiens), sequence (P35968 whole entry): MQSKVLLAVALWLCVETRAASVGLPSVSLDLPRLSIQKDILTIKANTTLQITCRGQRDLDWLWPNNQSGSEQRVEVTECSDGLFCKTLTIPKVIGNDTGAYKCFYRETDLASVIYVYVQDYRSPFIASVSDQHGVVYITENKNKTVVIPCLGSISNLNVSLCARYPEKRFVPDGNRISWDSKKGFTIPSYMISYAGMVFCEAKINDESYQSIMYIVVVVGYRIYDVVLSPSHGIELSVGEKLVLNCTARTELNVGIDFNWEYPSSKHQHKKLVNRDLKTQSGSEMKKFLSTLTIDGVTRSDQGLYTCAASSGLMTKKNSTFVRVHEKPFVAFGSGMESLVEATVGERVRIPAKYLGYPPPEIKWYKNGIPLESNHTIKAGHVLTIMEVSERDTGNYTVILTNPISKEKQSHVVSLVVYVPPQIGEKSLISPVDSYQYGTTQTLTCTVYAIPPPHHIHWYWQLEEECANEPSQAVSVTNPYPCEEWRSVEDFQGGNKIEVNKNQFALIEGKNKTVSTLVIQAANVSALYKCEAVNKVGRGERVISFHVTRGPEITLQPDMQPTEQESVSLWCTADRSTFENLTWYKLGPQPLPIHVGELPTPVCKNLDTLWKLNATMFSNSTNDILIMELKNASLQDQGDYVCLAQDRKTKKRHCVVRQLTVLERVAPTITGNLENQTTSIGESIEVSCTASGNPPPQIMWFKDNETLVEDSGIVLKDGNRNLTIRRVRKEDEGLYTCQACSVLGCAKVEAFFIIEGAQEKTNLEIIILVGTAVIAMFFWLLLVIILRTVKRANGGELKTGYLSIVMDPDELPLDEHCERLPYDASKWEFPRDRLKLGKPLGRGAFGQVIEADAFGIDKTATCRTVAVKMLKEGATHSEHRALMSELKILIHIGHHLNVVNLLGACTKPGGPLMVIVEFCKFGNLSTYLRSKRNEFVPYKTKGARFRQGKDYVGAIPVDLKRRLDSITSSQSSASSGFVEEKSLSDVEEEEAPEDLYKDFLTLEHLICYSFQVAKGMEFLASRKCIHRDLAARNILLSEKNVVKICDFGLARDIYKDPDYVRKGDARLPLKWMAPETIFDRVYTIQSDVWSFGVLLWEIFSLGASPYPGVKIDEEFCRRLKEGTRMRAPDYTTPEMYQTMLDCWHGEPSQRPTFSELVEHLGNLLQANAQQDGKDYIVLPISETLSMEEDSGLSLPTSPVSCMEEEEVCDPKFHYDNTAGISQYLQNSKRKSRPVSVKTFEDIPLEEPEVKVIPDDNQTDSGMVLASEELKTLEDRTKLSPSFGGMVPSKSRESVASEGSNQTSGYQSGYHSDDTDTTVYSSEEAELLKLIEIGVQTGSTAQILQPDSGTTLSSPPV
The target is the same in assay [19]. Particulars: at 1 µM.
For assay [20], the target named is Mast/stem cell growth factor receptor Kit (Homo sapiens) (UniProt P10721). The settings on record: at 0.1 µM.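 Further: values are mean inhibition of KIT, from the GSK PKIS dataset.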

Tyrosine-protein kinase JAK1 (Homo sapiens), sequence (P23458 whole entry): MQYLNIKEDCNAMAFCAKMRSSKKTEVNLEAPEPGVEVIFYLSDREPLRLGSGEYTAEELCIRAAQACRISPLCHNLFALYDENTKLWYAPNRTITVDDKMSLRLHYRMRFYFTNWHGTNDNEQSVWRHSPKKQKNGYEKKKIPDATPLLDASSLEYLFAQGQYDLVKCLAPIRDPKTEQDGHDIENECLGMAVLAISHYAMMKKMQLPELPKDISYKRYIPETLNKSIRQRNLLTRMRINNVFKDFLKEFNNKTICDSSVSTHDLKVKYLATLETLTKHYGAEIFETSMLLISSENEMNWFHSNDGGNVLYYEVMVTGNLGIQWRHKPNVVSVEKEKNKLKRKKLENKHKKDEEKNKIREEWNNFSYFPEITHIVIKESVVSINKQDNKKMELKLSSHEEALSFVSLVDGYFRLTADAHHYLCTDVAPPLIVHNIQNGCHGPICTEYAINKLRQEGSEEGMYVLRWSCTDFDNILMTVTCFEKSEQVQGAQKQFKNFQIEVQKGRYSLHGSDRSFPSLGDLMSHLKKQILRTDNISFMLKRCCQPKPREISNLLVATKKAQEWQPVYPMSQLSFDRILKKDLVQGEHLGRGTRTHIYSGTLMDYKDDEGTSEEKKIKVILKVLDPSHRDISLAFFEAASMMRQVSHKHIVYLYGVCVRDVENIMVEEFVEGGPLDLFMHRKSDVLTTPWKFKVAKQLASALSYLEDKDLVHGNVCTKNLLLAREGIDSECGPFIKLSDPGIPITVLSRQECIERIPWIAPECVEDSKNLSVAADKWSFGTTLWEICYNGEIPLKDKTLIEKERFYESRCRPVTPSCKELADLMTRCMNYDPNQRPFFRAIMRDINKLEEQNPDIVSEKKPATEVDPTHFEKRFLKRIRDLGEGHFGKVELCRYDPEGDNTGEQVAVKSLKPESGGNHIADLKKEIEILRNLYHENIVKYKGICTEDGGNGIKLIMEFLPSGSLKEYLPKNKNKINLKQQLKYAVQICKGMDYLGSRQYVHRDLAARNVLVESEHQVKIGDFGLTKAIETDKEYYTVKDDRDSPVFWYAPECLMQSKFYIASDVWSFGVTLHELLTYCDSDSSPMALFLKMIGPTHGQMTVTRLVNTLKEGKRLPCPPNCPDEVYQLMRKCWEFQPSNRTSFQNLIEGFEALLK
Tyrosine-protein kinase Fyn (Homo sapiens), sequence (P06241 2-537 limits assumed): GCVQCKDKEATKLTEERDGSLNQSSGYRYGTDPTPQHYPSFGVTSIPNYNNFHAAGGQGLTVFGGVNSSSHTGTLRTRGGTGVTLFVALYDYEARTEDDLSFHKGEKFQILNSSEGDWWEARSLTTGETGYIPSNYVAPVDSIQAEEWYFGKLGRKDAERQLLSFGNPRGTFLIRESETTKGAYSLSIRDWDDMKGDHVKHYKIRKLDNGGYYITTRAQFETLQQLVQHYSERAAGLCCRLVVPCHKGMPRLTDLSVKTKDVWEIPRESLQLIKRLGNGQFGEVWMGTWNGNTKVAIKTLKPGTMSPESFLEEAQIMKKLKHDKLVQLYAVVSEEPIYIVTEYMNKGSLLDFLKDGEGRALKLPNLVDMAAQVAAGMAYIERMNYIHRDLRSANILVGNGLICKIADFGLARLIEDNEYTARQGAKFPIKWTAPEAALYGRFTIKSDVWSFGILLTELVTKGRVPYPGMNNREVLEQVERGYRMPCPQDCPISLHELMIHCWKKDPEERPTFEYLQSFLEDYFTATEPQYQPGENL
Insulin-like growth factor 1 receptor (Homo sapiens), sequence (P08069 31-736 limits assumed): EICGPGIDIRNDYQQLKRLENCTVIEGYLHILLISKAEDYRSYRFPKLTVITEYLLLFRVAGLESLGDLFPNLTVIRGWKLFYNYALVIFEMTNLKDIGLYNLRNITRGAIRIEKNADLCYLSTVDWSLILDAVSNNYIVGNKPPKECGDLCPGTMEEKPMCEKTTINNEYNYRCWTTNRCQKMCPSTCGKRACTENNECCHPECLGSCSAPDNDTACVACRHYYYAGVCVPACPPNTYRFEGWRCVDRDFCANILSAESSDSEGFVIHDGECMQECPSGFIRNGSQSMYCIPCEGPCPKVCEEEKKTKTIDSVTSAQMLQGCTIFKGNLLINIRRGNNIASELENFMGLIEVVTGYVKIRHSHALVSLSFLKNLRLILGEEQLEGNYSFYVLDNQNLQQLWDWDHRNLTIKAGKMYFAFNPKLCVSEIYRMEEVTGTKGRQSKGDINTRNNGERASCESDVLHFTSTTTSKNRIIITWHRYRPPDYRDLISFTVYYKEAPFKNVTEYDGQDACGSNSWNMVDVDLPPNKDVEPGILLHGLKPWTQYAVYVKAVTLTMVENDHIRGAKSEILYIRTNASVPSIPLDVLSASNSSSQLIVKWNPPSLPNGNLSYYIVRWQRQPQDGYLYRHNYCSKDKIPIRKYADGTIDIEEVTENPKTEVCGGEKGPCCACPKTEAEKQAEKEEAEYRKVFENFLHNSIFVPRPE
Insulin-like growth factor 1 receptor (Homo sapiens), sequence (P08069 741-1367 limits assumed): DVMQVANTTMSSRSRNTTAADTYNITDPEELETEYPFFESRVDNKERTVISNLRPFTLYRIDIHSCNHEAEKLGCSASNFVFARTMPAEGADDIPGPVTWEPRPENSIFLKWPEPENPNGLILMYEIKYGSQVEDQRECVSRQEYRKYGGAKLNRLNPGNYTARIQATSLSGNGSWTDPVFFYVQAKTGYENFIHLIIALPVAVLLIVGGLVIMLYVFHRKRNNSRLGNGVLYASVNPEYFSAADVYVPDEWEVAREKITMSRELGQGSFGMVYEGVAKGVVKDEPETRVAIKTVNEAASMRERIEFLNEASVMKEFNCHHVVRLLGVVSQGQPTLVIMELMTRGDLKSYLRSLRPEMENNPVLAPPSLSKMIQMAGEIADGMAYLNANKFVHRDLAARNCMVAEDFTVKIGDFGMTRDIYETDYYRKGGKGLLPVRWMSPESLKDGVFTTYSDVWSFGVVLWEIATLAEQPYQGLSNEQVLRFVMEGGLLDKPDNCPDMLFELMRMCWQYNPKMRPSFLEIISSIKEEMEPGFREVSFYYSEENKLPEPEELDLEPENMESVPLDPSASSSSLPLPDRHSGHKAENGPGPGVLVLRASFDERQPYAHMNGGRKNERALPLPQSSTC
Tyrosine-protein kinase HCK (Homo sapiens), sequence (P08631 2-526 limits assumed): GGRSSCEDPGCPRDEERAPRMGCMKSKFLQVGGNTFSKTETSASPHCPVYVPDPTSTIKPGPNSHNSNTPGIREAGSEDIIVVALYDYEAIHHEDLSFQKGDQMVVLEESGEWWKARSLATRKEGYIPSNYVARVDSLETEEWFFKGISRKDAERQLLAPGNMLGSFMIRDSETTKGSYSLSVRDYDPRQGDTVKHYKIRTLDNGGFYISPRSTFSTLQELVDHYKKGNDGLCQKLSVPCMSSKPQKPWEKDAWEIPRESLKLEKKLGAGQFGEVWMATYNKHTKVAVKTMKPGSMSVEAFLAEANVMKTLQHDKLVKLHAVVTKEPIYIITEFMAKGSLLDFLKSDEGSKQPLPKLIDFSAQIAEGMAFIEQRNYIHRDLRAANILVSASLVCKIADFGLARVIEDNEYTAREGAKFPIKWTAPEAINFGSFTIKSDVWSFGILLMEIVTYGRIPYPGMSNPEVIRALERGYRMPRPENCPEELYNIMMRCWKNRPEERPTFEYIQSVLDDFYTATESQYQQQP

Regarding `CCOc1nccc2c1nc(-c1nonc1N)n2CC`, the inhibition (as a rule, the relative decrease from the control value, in per cent) in [1] came to 3.27%; in [2], 4.58%; in assay [3] it was 11.4%; in [4], 7.26%; in assay [5] it was 7.09%; in [6], 0.75%. For the same compound, the inhibition is -1.17% in assay [7]; 1.03% in [8]; 2.48% in assay [9]; 1.74% in assay [10]; 3.31% in assay [11]; 6.31% in [12]. In addition, the inhibition in assay [13] worked out at 18.7%; in [14], 1.55%; in [15], 1.18%; in assay [16], 0.47%; in assay [17], 4.71%; in [18] it was 9.84%. For the same compound, the results for the inhibition in [19] and in [20] were 23.8% and 3.38%, respectively.
Consider `NC(=O)c1sc(-n2cnc3ccccc32)cc1OCc1ccccc1Br`, for which the inhibition was found to be 6.19% in assay [1]; 4.21% in [2]; 7.03% in assay [3]; 1.53% in assay [4]; 3.04% in assay [5]; 3.07% in [6]. The inhibition in [7] was 5.25%; in [8], 1.82%; in [9], 3.4%; in [10], 1.35%; in assay [11] it was 2.17%; in [12], 4.07%. Also, the inhibition is 3.98% in assay [13]; 1.97% in assay [14]; 2.84% in [15]; -2.53% in assay [16]; 0.23% in assay [17]; 0.79% in assay [18]. Besides, the values for the inhibition in assay [19] and in assay [20] were 13.6% and 5.61%, respectively.
With `COc1cccc(-n2ncc3c(N/N=C/c4ccc(C)cc4)ncnc32)c1`, the inhibition in assay [1] was 16.5%; in assay [2], 7.32%; in assay [3], 16.2%; in assay [4], 5.92%; in [5], 22.9%; in assay [6], 21.4%. Also, the inhibition is 82.2% in [7]; 2.51% in [8]; 15.3% in [9]; 2.28% in [10]; 3.5% in assay [11]; 5.68% in assay [12]. Besides, the inhibition in assay [13] was 3.83%; in [14], 1.5%; in [15] it was 1.98%; in assay [16], -0.38%; in [17], 1.11%; in assay [18], 6.36%. In addition, the inhibition in assay [19] was determined as 19.1%; in assay [20], 6.06%.
Regarding `FC(F)(F)c1ccc(-c2nn3ncccc3c2-c2ccnc(Nc3ccc4c(c3)OCCO4)n2)cc1`, the inhibition in [1] was 21.2%; in assay [2], 0.59%; in assay [3] it was 15.1%; in assay [4] it was -3.01%; in assay [5] it was -2.92%; in [6] it was 0.23%. Besides, the inhibition in [7] was 0.63%; in assay [8] it was -0.78%; in [9], 0.97%; in [10], 5.77%; in assay [11], 4.7%; in [12], 7.49%. Moreover, the inhibition in [13] is 24.3%; in assay [14], -0.67%; in assay [15], -0.89%; in [16], 6.03%; in [17], 4.36%; in assay [18], -0.31%. In addition, the results for the inhibition in assay [19] and in assay [20] were 9.68% and 6.76%, respectively.
As to `NC(=O)c1cccc(Nc2nccc(Nc3cccc(F)c3)n2)c1`, the inhibition in assay [1] was determined as 43.2%; in assay [2] it was 3.16%; in assay [3], 30.8%; in assay [4], 1.8%; in assay [5] it was 20.9%; in [6], 4.46%. Besides, the inhibition in assay [7] is 21.1%; in assay [8] it was -0.57%; in [9], 1.15%; in assay [10], -0.24%; in [11], 2.4%; in assay [12], 3.17%. Besides, the inhibition in assay [13] is 32%; in assay [14] it was 2.34%; in assay [15], 46.6%; in assay [16], -1.62%; in assay [17], 2.72%; in assay [18], 5.1%. For the same compound, the inhibition in assay [19] was 44.7%; in [20] it was 42.5%.
On to `OCc1ccc(-c2nc(-c3ccccn3)c(-c3ccc4c(c3)OCO4)[nH]2)cc1`, for which the inhibition was determined as 5.01% in assay [1]; 9.2% in assay [2]; 9.7% in [3]; 1.56% in [4]; 4.7% in [5]; 3.33% in assay [6]. The inhibition in assay [7] is 2.79%; in assay [8], 4.43%; in assay [9], 1.6%; in assay [10], 1.59%; in assay [11] it was 2.5%; in assay [12], 3.55%. The inhibition is 3.24% in assay [13]; 2.17% in assay [14]; 3.4% in [15]; -1.9% in assay [16]; 0.74% in assay [17]; 7.67% in assay [18]. In addition, the inhibition in [19] was 6.53%; in assay [20] it was 13.1%.
